# Source: PubChem (National Center for Advancing Translational Sciences (NCATS))
# The list is not random: actives were taken first. Their share in the collection is about 2.6%.
# Caspase-7 inhib – qHTS Assay for Allosteric/Competitive Inhibitors of Caspase-7 | P55210 | recombinant caspase-7, Ac-DEVD-AFC fluorescence rate | Potency, µM (series often up to 57.5 µM), for inactives: at the highest dose activity change, negative = inhibition, hits mostly inhibitors | 75,000 tested, 0.02% active; active means well fitted inhibition curve with a large enough effect in the main read-out, with a control signal flat, not every such curve was filed as active; inconclusive means small, poorly fitted or top-dose-only effect, or a change in a side signal; further: % of control where 0% means no effect
# TSHR agonist – qHTS Assay for Agonists of the Thyroid Stimulating Hormone Receptor; 73,000 tested, 0.48% active; Potency, µM (top dose mostly 57.1 µM), for inactives: top-dose activation, most hits filed as activators; HEK293-CNG-TSHR cells (CNG channel as cAMP sensor), membrane potential dye, cAMP; Thyrotropin receptor (Homo sapiens), P16473; AID 926, 2007; active means well fitted activation curve with a large enough effect in the main read-out, with a control signal flat, not every such curve was filed as active; inconclusive means small, poorly fitted or top-dose-only effect, or a change in a side signal; inactive means no such curve, though single readings can be large or run the other way; % of control where 0% means no effect;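 further: the control signal comes from parental cells without the receptor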
#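 HEK 293 cells stably expressing TSHR and a cAMP-gated CNG channel; parental CNG-only cells as counterscreen. Cells preloaded 60 min with membrane potential dye plus 100 uM RO 20-1724, then compound 30 min; fluorescence read at 590 nm.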
# HEK293 cAMP cs – qHTS Assay for Agonists of the Thyroid Stimulating Hormone Receptor: Activators of Intracellular cAMP Concentrations in Parental HEK 293. parental HEK293 CNG cAMP sensor, membrane potential fluorescence. Potency, µM (doses to about 57.1 µM), for inactives: at the highest dose activation, hits mostly activators. 73,000 tested, 2.5% active. AID 938, 2007; further: % of control where 0% means no effect; nearly all actives have a fitted effect of over 55% in size
#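 Parental HEK 293 cells stably expressing a modified CNG channel (no TSHR) report cAMP rise as membrane depolarization. Membrane potential dye with 100 uM RO 20-1724 was loaded for 60 min at room temperature, then compound added for 30 min; fluorescence read at 590 nm.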
# Caspase-1 inhib – qHTS Assay for Allosteric/Competitive Inhibitors of Caspase-1. P29466. Caspase-1 enzyme, Ac-WEHD-AFC fluorogenic rate. Potency, µM (doses to about 57.5 µM), for inactives: top-dose activity change, negative = inhibition, actives largely listed as inhibitors. 75,000 tested, 0.03% active;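 further: plate controls were vehicle for no effect and no substrate for full effect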
# Active calls of the source: *; u = inconclusive; x = no result given; ! = a repeat was not active; [ ] = another dose, or the depositor's remark. Unless noted, the call rests on the fitted dose curve; in most records, active means well fitted curve in the direction sought with a large enough effect; inconclusive means small, poorly fitted or top-dose-only effect, or another doubt; inactive means no such curve, though single readings can be large; an effect the other way counts as inactive or inconclusive. Potency means the concentration at half of the fitted maximal effect.
SMILES,Caspase-7 inhib,TSHR agonist,HEK293 cAMP cs,Caspase-1 inhib
COC(=O)c1ccc(COc2ccc3c(C)c(C)c(=O)oc3c2)o1,-4%,u,4µM*,-4%
CCOC(=O)OCC1OC(C#Cc2ccccc2)C=CC1Oc1cccc(N(C)C)c1 (stereo not given),-3%[11.5 µM],17%[11.4 µM],24%[11.4 µM],0%[11.5 µM]
CCOc1ccccc1NC(=O)CSc1nc2c(c(=O)n1C)SC(C)C2 (stereo not given),-1%,u,32µM*,4%
COC(=O)[C@@]1(Cc2ccc(F)cc2)[C@H]2c3cc(C(=O)N4CCCC4)n(CCc4ccccn4)c3C[C@H]2CN1C(=O)c1ccccc1,-1%,u,u,1%
Cc1nonc1NC(=O)CSc1nnc(-c2ccoc2C)n1CC(C)C,0%,26%,13%,0%
COC(=O)[C@@]1(Cc2ccccc2)[C@H]2c3cc(C(=O)N4CCCC4)n(CCc4ccccn4)c3C[C@H]2CN1C(=O)c1ccccc1,2%,u,16µM*,-2%
CCOC(=O)Nc1ccc2c(c1)N(C(=O)N(C)C)c1ccccc1CC2,1%,u,u,0%
CCOC(=O)c1cnc(-n2nc(C)cc2C)nc1NCc1ccccc1,-3%,u,20µM*,-3%
Cc1ccc2[nH]c(=O)c(CN(Cc3ccccc3)Cc3nnnn3C3CCCC3)cc2c1,-1%,u,25µM*,u
N#Cc1nc(COc2ccc(F)cc2)oc1N1CCC(Cc2ccccc2)CC1,-1%,u,4µM*,2%
Cc1cc(N2CCN(c3ccccn3)CC2)n2c(nc3ccccc32)c1C#N,-5%,u,2µM*,-7%
CCNc1nc(NCc2ccccc2)nc(Oc2ccc(=O)[nH]n2)n1,1%,102%,-3%,1%
CCCn1c(=N)n(CC(O)COc2cccc(C)c2)c2ccccc21 (stereo not given),0%,u,16µM*,0%
CCC(C)(C(=O)NC1CCCCC1)N(Cc1ccco1)C(=O)c1ccc2c(c1)OCO2 (stereo not given),0%,u,7.9µM*,1%
CC1(NC[C@@H](O)COc2cccc3[nH]ccc23)CCC(C(C)(C)NC(=O)CBr)CC1 (stereo not given in full),x,-4%,15%,x
CCCCCC[C@@H]([C@H](C)O)n1cnc2c(N)ncnc21,2%,u,32µM*,2%
O=C(O)c1ccccc1-c1ccccc1C(=O)Nc1ccc2c(c1)Cc1ccccc1-2,-4%[11.5 µM],x,6%[11.4 µM],0%[11.5 µM]
CCCn1c(NC(=O)c2cccc(S(=O)(=O)N3CCCC3)c2)nc2ccccc21,-2%,u,16µM*,-2%
CCN(CC)c1ccc(-n2c(C)c(C(C)=O)c(C(C)=O)c2C)cc1,-1%,u,16µM*,1%
COc1ccccc1-c1cc(=O)c2cc(O)ccc2o1,-1%,u,40µM*,-2%
COC(=O)[C@@]1(Cc2ccc(OC)cc2)[C@H]2c3cc(C(=O)N4CCCC4)n(Cc4ccsc4Br)c3C[C@H]2CN1C(=O)c1ccccc1,-4%,u,2.5µM*,-10%
Cc1ccc(C2C3=C(CC(C)(C)CC3=O)NC3=C2C(=O)CC(C)(C)C3)o1,-13%,13µM*,3%,-11%
Cc1ccc(C)c2[nH]c(=O)c(CN(Cc3nnnn3C3CCCCC3)CC3CCCO3)cc12 (stereo not given),2%,u,25µM*,-2%
CN(C)c1ccc(-c2cc(Nc3ccc(F)cc3)ncn2)cc1,-17%,-12%,-14%,-10%
CC(=O)C(C)Oc1ccc2c3c(c(=O)oc2c1)CCCC3 (stereo not given),0%,u,u,-3%
SMILES,Caspase-7 inhib,TSHR agonist,HEK293 cAMP cs,Caspase-1 inhib
COCCn1c(=O)cnc2cnc(OCc3ccccc3)nc21,-2%,-4%,7%,-2%
O=C(CSc1nnc(-c2ccccn2)n1Cc1ccco1)c1ccccc1,0%,16%,9%,0%
N=C1CCC[C@@H]1C(=S)SCCC(N)=O,0%[11.5 µM],-3%[11.4 µM],2%[11.4 µM],-3%[11.5 µM]
COCCn1c(=S)[nH]c2cc(C(=O)N3CCc4ccccc43)ccc2c1=O,-3%,u,16µM*,-2%
N#CC1=C(N)Oc2cc(O)ccc2C1c1cccs1 (stereo not given),-16%,4%,6%,u
COc1ccccc1CCn1c(=O)c(-c2ccccc2)nc2cncnc21,-10%,u,4µM*,-7%
C=CCOC(=O)COc1ccc2c(C)c(C)c(=O)oc2c1,0%,1%,4%,1%
O=c1sc2ccccc2n1COc1ccccc1,-4%,u,25µM*,-5%
O=C(c1ccco1)N1CCC2(CC1)CN(Cc1cc(C(F)(F)F)cc(C(F)(F)F)c1)C2,2%,u,16µM*,-7%
CCn1nnnc1NCc1cccn1C,-3%,u,25µM*,-4%
CCOc1ccc(NS(=O)(=O)c2ccc(C)c(C(=O)O)c2)cc1,-1%,6%,-3%,-1%
N[C@@H](CNO)C(=O)O,1%[11.5 µM],2%[11.4 µM],3%[11.4 µM],0%[11.5 µM]
COC(=O)[C@@]1(Cc2ccccc2)[C@H]2c3cc(C(=O)N4CCCC4)n(Cc4c(CO)[nH]cc(C)c4=O)c3C[C@H]2CN1C(=O)c1ccccc1,-2%,9%,16%,-7%
C[N+]12CCC(CC1)[C@@H](OC(=O)C(O)(c1ccccc1)c1ccccc1)C2,-1%[25.7 µM],-5%[25.6 µM],4%[25.6 µM],0%[25.7 µM]
CCn1c(=S)sc2c(=O)n(-c3ccccc3)c(SCC(=O)NCc3ccco3)nc21,-1%,u,20µM*,-1%
COc1ccc(CNc2nc(-c3ccc(N(C)C)cc3)nc3ccccc23)c(OC)c1,-13%,-20%,-21%,-12%
COc1ccc(N2CCN(Cc3nc4c(c(=O)n(C)c(=O)n4C)n3Cc3ccccc3C)CC2)cc1,-2%,10µM*,4%,-1%
CCN1C(=O)[C@H]2[C@H]3[C@H](O)[C@H](O)C/C(=N/O[C@@H]4O[C@@H](COC(C)=O)[C@@H](OC(C)=O)[C@@H](OC(C)=O)[C@H]4OC(C)=O)[C@@H]3CC[C@@H]2C1=O,1%[11.5 µM],-2%[11.4 µM],1%[11.4 µM],-2%[11.5 µM]
O=C(N1CCCCC1)C1(c2ccccc2)CCOCC1,-2%,u,16µM*,-3%
O=C(OCc1c(Cl)nc2sccn12)c1cc2c(s1)CCCC2,0%,u,13µM*,0%
Cc1nc(SCC(=O)NCc2ccco2)nc(C)c1C,7%,4%,-1%,-1%
CN1CCN(S(=O)(=O)c2ccc(N)cc2)CC1,1%,-4%,19%,2%
O=C(Nc1ccccc1)N1CC[C@@]2(CCCN(C(=O)c3cc(C(F)(F)F)cc(C(F)(F)F)c3)C2)C1,-1%,5%,25%,-2%
